# Test results published in PubChem BioAssay (NCI).
# This is part of a sample that, as a whole, favours compounds with a hit. Of some 79,000 tested, about 15% had one in any assay. Activity calls are given as the source filed them. Cut-off read from the data, not from the text of the source: active = growth inhibition above about 70%; inactive = the rest.
# Assay: NCI Yeast Anticancer Drug Screen. Data for the sgs1 mgt1 strain (AID 161);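 note: 0% = growth of cultures given vehicle only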
# Settings: S. cerevisiae sgs1 mgt1 strain, at 50.0 µM, active compounds read high
# Procedure: Growth inhibition of yeast strains with defined genetic alterations is measured as a screen for potential anti-cancer activity. Selected strains with alterations in DNA damage repair or cell cycle control were exposed to compounds and growth inhibition was measured relative to vehicle treated controls. The strain used in this assay is sgs1 mgt1
row,SMILES,growth inhibition
1,CN(C)CCNC(=O)c1cccc2c(Nc3ccc(S(N)(=O)=O)cc3)c3ccccc3nc12,-43.1% (inactive)
2,Cc1ccc(C(O)(c2ccc(C)cc2)C2CCCCC2=C(c2ccccc2)c2ccccc2)cc1 (stereo not given),-14.2% (inactive)
3,COC(=O)c1ccc(/C2=c3\cc/c([n-]3)=C(\c3ccc(C(=O)OC)cc3)c3ccc([n-]3)/C(c3ccc(C(=O)OC)cc3)=c3/cc/c([n-]3)=C(\c3ccc(C(=O)OC)cc3)c3ccc2[n-]3)cc1.[Mn],12.5% (inactive)
4,COc1ccc(Cc2c[nH]c3cc(OC)c(OC)cc23)cc1OC,18.9% (inactive)
5,Cc1cc(Cl)ccc1OC(=O)NC1CCCCC1,-2.35% (inactive)
6,CCCC(=O)Oc1ccc2ccccc2c1,1.8% (inactive)
7,NC(CCCCn1nnc2c(=O)[nH]cnc21)C(=O)O (stereo not given),6% (inactive)
8,CC(C)c1ccc(/C=C/C(=O)c2ccc(F)cc2)cc1,16.5% (inactive)
9,CC(C)N(C(=S)/N=C1/SC(C)S(=O)(=O)N1C)C(C)C (stereo not given),-5.95% (inactive)
10,CCOC(=O)[C@H]1Nc2ccc(C)cc2C2c3ccccc3CC21 (stereo not given in full),3.45% (inactive)
11,CCOc1ccccc1NC(=O)Nc1cccc(C(F)(F)F)c1,76% (active)
12,Cc1cc(C)c2[nH]c(=O)c(C)c(C)c2c1Br,-7.2% (inactive)
13,CCOc1ccc(CC(=O)Nc2cc([N+](=O)[O-])ccc2NCCN(CC)CC)cc1,-8.6% (inactive)
14,C=C1C(=O)OC2C=C(C)C3C(OC(=O)c4ccccc4)CC(C)(O)C3CC12 (stereo not given),3.05% (inactive)
15,Cc1ccc(C(=O)c2cc3c([nH]c4ccccc43)c(C)c2C(=O)O)cc1,-5.1% (inactive)
16,O=c1[nH]nnc2cc(Cl)ccc12,-4.65% (inactive)
17,CCCC(CCC)(CCC)CCN(C)C,-14.9% (inactive)
18,Cn1c2ccccc2c2nc3ccccc3c(Cl)c21,-49.9% (inactive)
19,CC(=O)C[n+]1ccccc1Sc1ccc(Cl)cc1,14.1% (inactive)
20,COc1cc(=O)cc2n(-c3cc(OC)c(O)c(OC)c3)c3ccccc3nc1-2,5.95% (inactive)

row,SMILES,growth inhibition
1,CN=C(NC#N)NCc1ccccc1,-2.6% (inactive)
2,Cc1ccc(C(C#N)c2ccc(N)cc2)cc1 (stereo not given),29.9% (inactive)
3,CSC(=S)Nc1cc(C)cc(C)n1,62.1% (inactive)
4,CCCCCCCCCCCCCCCCCC(=O)OCC(O)CO (stereo not given),2.85% (inactive)
5,Brc1cccc(C2ON=C(c3ccccc3)N2C23CC4CC(CC(C4)C2)C3)c1 (stereo not given),-1.75% (inactive)
6,COc1ccc(NC(=S)c2ccoc2C)cc1CC(=O)OC(C)C,48.5% (inactive)
7,COc1cc([C@@H]2c3cc4c(cc3[C@H](O)[C@H]3COC(=O)[C@@H]23)OCO4)cc(OC)c1OC,1.2% (inactive)
8,Cc1nc(Cl)nc2c1C(=O)Nc1ccccc1N2,0% (inactive)
9,[Cl][Sm]([Cl])[Cl],8.65% (inactive)
10,CSc1ccc(C(=O)c2ccc(SC)cc2)cc1,16.2% (inactive)
11,CCNC1=CC(=O)c2ncccc2C1=O,27.7% (inactive)
12,CCOC(=O)/C=C1\CCC(C)n2c1nccc2=O (stereo not given),-6% (inactive)
13,C[Si](C)(C)CN=P(c1ccccc1)(c1ccccc1)c1ccccc1,-19.2% (inactive)
14,Cc1cc(C)c(C#N)c(SC(C(=O)NC(C)(C)C)c2ccccc2)n1 (stereo not given),8.75% (inactive)
15,C=C(C)C(=O)OCC(CC)(COC(=O)C(=C)C)COC(=O)C(=C)C,8.35% (inactive)
16,Nc1nc2c(nc(Br)n2C2OC(CO)C(O)C2O)c(=O)[nH]1 (stereo not given),0.95% (inactive)
17,CCOc1ccc(N2C(C#N)c3ccccc3OC2c2ccccc2O)cc1 (stereo not given),18.6% (inactive)
18,CC(=O)Nc1cscc1NC(C)=O,6.05% (inactive)
19,O=C(NC12CC3CC(NC(=O)c4ccccc4)(CC(C1)c1ccccc13)C2)c1ccccc1,57.4% (inactive)
20,COc1cc2c(-c3cc(OC)c(OC)c(OC)c3)cc(C)[n+](C)c2cc1OC,-2.3% (inactive)
